# Measurements published in PubChem BioAssay.
# Activity calls are given as the source filed them.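 The calls were made as follows: active = GFP response below 50% of the DMSO control; inconclusive = fewer than 70 events counted for a yeast strain; inactive = the rest.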
# Test: RPL19A-GFP modulators, yeast TOR pathway, confirmation, cell-based, S. cerevisiae, flow cytometry, cherry picks, mother/daughter gates (AID 2270)
# Conditions: S. cerevisiae RPL19A-GFP strain, 3 h, at 10 µM, stronger effect = lower value, 100 = same GFP as DMSO wells
row,Compound,GFP response vs DMSO
1,O=C(Nc1ccc(NC(=O)c2cc3ccccc3o2)cc1)c1ccc2c(c1)OCCO2,103% (inactive)
2,Cc1ncc2c(n1)-c1cc(F)ccc1SC2,104% (inactive)
3,Cc1ccc(S(=O)(=O)Cc2cc(F)c([N+](=O)[O-])cc2[N+](=O)[O-])cc1,74.2% (inactive)
4,C/C(CC(=O)Nc1cc(C)ccn1)=N\NC(=O)c1cccc(F)c1,98.6% (inactive)
5,CN=C(NC)SC1CC(=O)N(c2ccccc2)C1=O (stereo not drawn),99.3% (inactive)
6,O=C1/C(=C\c2ccc(O)c(O)c2)SC(=S)N1Cc1ccccc1,100% (inactive)
7,COc1cc(/C=C2\C(=O)N(CCC#N)N=C2C)c(Br)cc1OC(C)C,105% (inactive)
8,CCn1c(=O)c(C(=O)Nc2nc3ccccc3[nH]2)c(O)c2ccccc21,82.3% (inactive)
9,CC1CN(c2nc3ccccn3c(=O)c2/C=C(\C#N)C(N)=O)CC(C)O1 (stereo not drawn),97.8% (inactive)
10,CCOC(=O)CSC1=NC(=O)/C(=C\c2ccc(Cl)cc2)S1,96.5% (inactive)
11,O=C(N/N=C/c1ccccc1Cl)c1cccc(F)c1,101% (inactive)
12,CCN(CC)CCNC(=O)Cn1c(-c2ccccn2)nc2ccccc21,99.5% (inactive)
13,COc1ccc(N2C(=O)C(Cl)=C(Nc3ccccc3OC)C2=O)cc1,101% (inactive)
14,COc1ccc(C(=O)/C=C/c2ccccc2C(F)(F)F)cc1,100% (inactive)
15,O=C(COc1ccc(F)cc1Cl)Nc1nc(-c2ccccn2)cs1,98% (inactive)
16,COc1ccc(/C=N/NC(=O)C2(C)NC(C)(C)Cc3ccccc32)cc1 (stereo not drawn),94.4% (inactive)
17,COc1ccc(OC)c(C2CC(c3c(-c4ccccc4)c4cc(Cl)ccc4[nH]c3=O)=NN2S(C)(=O)=O)c1 (stereo not drawn),100% (inactive)
18,Cc1ccc(/C=C/C(=O)N2CC(C)CC(C)C2)o1 (stereo not drawn),103% (inactive)
19,COc1ccc(CCNC2=C(Cl)C(=O)N(CCc3ccc(OC)c(OC)c3)C2=O)cc1OC,99.1% (inactive)
20,O=S1(=O)Nc2c(ccc3cccnc23)-c2ccccc21,89.9% (inactive)

row,Compound,GFP response vs DMSO
1,O=C(/C=C/c1cc(Br)ccc1O)c1ccco1,99.9% (inactive)
2,COc1cc(NC(C)=O)ccc1NC(=O)c1cc2ccccc2o1,99% (inactive)
3,COc1ccc(CC2=CC(=O)c3ccccc3C2=O)cc1,99.7% (inactive)
4,C=CCn1cc(/C=C/c2cc[n+](C)cc2)c2ccccc21,102% (inactive)
5,C[n+]1ccc(/C=C/c2c[nH]c3ccc(F)cc23)cc1,101% (inactive)
6,CCSc1nnc(NC(=O)c2nc(S(=O)(=O)Cc3ccc(F)cc3)ncc2Cl)s1,102% (inactive)
7,COc1ccc(C2c3c(oc4ccccc4c3=O)C(=O)N2CCN2CCOCC2)cc1OC (stereo not drawn),103% (inactive)
8,Cc1ccc(C(=O)c2c3ccccc3[n+]([O-])n2CCO)cc1,97% (inactive)
9,CC(=O)Nc1ccc(S(=O)(=O)NC(CC(=O)NCCC2=CCCCC2)C(C)C)cc1 (stereo not drawn),99.8% (inactive)
10,Cc1ccc(C(=O)NNC(=S)NC(=O)COc2ccccc2)cc1,122% (inactive)
11,Cc1occc1-c1nnc(-c2cc([N+](=O)[O-])cc([N+](=O)[O-])c2)o1,88.1% (inactive)
12,Cc1ccc(NS(=O)(=O)c2ccc(CCC(=O)N3CCOCC3)cc2)cc1,94.6% (inactive)
13,O=C1Nc2ccc(Br)cc2/C1=C/C1CC=CCC1 (stereo not drawn),106% (inactive)
14,CN1CC(=O)NC1=NC(=O)C12CC3CC(CC(C3)C1)C2,95% (inactive)
15,O=S(=O)(c1ccc(Oc2ccccc2)cc1)N1CCOCC1,98.2% (inactive)
16,COc1cc(NC(=O)c2oc3ccccc3c2C)ccc1NC(=O)c1ccco1,98% (inactive)
17,CCCN1CCN(C(=O)c2oc3ccccc3c2NC(=O)COc2ccc(OC)cc2)CC1,98.6% (inactive)
18,COc1cc(/C=C2\N=C(c3ccccc3)OC2=O)ccc1OC(C)=O,94.9% (inactive)
19,COc1ccc(NC(=O)/C(Cl)=C(/Cl)S(=O)Cc2ccccc2)cn1 (stereo not drawn),104% (inactive)

# Same assay, conditions: S. cerevisiae RPL19A-GFP strain, 3 h, measured here: daughter cell gate, at 10 µM, stronger effect = lower value, 100 = same GFP as DMSO wells
row,Compound,GFP response vs DMSO [%]
1,O=C(Nc1ccc(NC(=O)c2cc3ccccc3o2)cc1)c1ccc2c(c1)OCCO2,101
2,Cc1ncc2c(n1)-c1cc(F)ccc1SC2,105
3,Cc1ccc(S(=O)(=O)Cc2cc(F)c([N+](=O)[O-])cc2[N+](=O)[O-])cc1,88.4
4,C/C(CC(=O)Nc1cc(C)ccn1)=N\NC(=O)c1cccc(F)c1,97.5
5,CN=C(NC)SC1CC(=O)N(c2ccccc2)C1=O (stereo not drawn),97.8
6,O=C1/C(=C\c2ccc(O)c(O)c2)SC(=S)N1Cc1ccccc1,99.1
7,COc1cc(/C=C2\C(=O)N(CCC#N)N=C2C)c(Br)cc1OC(C)C,103
8,CCn1c(=O)c(C(=O)Nc2nc3ccccc3[nH]2)c(O)c2ccccc21,87.3
9,CC1CN(c2nc3ccccn3c(=O)c2/C=C(\C#N)C(N)=O)CC(C)O1 (stereo not drawn),97.3
10,CCOC(=O)CSC1=NC(=O)/C(=C\c2ccc(Cl)cc2)S1,87.9
11,O=C(N/N=C/c1ccccc1Cl)c1cccc(F)c1,98.1
12,CCN(CC)CCNC(=O)Cn1c(-c2ccccn2)nc2ccccc21,98.1
13,COc1ccc(N2C(=O)C(Cl)=C(Nc3ccccc3OC)C2=O)cc1,98.4
14,COc1ccc(C(=O)/C=C/c2ccccc2C(F)(F)F)cc1,99.1
15,O=C(COc1ccc(F)cc1Cl)Nc1nc(-c2ccccn2)cs1,94.7
16,COc1ccc(/C=N/NC(=O)C2(C)NC(C)(C)Cc3ccccc32)cc1 (stereo not drawn),94.9
17,COc1ccc(OC)c(C2CC(c3c(-c4ccccc4)c4cc(Cl)ccc4[nH]c3=O)=NN2S(C)(=O)=O)c1 (stereo not drawn),99
18,Cc1ccc(/C=C/C(=O)N2CC(C)CC(C)C2)o1 (stereo not drawn),105
19,COc1ccc(CCNC2=C(Cl)C(=O)N(CCc3ccc(OC)c(OC)c3)C2=O)cc1OC,98.5
20,O=S1(=O)Nc2c(ccc3cccnc23)-c2ccccc21,91.7

row,Compound,GFP response vs DMSO [%]
1,O=C(/C=C/c1cc(Br)ccc1O)c1ccco1,101
2,COc1cc(NC(C)=O)ccc1NC(=O)c1cc2ccccc2o1,97.8
3,COc1ccc(CC2=CC(=O)c3ccccc3C2=O)cc1,99.3
4,C=CCn1cc(/C=C/c2cc[n+](C)cc2)c2ccccc21,99.6
5,C[n+]1ccc(/C=C/c2c[nH]c3ccc(F)cc23)cc1,99.5
6,CCSc1nnc(NC(=O)c2nc(S(=O)(=O)Cc3ccc(F)cc3)ncc2Cl)s1,99
7,COc1ccc(C2c3c(oc4ccccc4c3=O)C(=O)N2CCN2CCOCC2)cc1OC (stereo not drawn),95.3
8,Cc1ccc(C(=O)c2c3ccccc3[n+]([O-])n2CCO)cc1,97.4
9,CC(=O)Nc1ccc(S(=O)(=O)NC(CC(=O)NCCC2=CCCCC2)C(C)C)cc1 (stereo not drawn),99.4
10,Cc1ccc(C(=O)NNC(=S)NC(=O)COc2ccccc2)cc1,92.1
11,Cc1occc1-c1nnc(-c2cc([N+](=O)[O-])cc([N+](=O)[O-])c2)o1,82.8
12,Cc1ccc(NS(=O)(=O)c2ccc(CCC(=O)N3CCOCC3)cc2)cc1,94.6
13,O=C1Nc2ccc(Br)cc2/C1=C/C1CC=CCC1 (stereo not drawn),100
14,CN1CC(=O)NC1=NC(=O)C12CC3CC(CC(C3)C1)C2,93.9
15,O=S(=O)(c1ccc(Oc2ccccc2)cc1)N1CCOCC1,98.4
16,COc1cc(NC(=O)c2oc3ccccc3c2C)ccc1NC(=O)c1ccco1,97.8
17,CCCN1CCN(C(=O)c2oc3ccccc3c2NC(=O)COc2ccc(OC)cc2)CC1,100
18,COc1cc(/C=C2\N=C(c3ccccc3)OC2=O)ccc1OC(C)=O,93.5
19,COc1ccc(NC(=O)/C(Cl)=C(/Cl)S(=O)Cc2ccccc2)cn1 (stereo not drawn),114
